High-throughput results as filed in PubChem.
Many of the other results were omitted from the sample, so hits are more common in it than they were.
RBX1-CUL1 inh = inhibitors of human ROC1-CUL1 ubiquitin ligase activity; P62877+Q13616; in vitro K48 di-Ub FRET, acceptor:donor ratio, 45 min; inhibition, % at 10 µM; 0.6% of 140,000 active; in the data active = inhibition above about 25%
Target sequence (P62877 whole entry, looked up): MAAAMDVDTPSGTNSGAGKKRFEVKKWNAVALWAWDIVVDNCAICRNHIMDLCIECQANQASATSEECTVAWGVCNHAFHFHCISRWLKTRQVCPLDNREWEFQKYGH
Target sequence (Q13616 whole entry, looked up): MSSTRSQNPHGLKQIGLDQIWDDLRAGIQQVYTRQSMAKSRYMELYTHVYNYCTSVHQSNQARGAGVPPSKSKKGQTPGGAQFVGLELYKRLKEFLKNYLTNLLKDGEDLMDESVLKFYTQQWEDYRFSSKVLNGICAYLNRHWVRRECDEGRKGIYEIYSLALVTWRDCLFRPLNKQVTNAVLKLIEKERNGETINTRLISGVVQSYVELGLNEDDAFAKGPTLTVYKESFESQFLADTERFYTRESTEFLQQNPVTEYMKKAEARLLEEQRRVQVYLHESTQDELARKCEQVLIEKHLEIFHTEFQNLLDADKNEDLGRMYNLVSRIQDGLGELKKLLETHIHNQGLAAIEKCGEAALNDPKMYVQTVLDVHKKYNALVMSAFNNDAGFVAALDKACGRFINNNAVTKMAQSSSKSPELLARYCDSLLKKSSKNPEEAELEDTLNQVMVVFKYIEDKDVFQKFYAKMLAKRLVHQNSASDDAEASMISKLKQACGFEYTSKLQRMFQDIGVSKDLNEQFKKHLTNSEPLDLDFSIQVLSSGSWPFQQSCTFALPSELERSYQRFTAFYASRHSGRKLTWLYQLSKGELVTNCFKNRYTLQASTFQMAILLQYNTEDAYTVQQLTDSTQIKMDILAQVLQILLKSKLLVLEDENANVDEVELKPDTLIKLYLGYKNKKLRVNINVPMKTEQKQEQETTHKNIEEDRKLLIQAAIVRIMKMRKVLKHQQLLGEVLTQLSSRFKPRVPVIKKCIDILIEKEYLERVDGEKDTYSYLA
Starred values were filed as active, the others as inactive.

SMILES | RBX1-CUL1 inh
O=C(c1cccc(OC2CCN(Cc3cccc4nonc34)CC2)c1)N1CCCC1 | 6
O=C(CSc1nc2scc(-c3ccco3)c2c(=O)n1-c1ccccc1)c1ccc(F)cc1 | 97*
C=CCN1C(=O)/C(=C/c2ccc(-c3cccc(C(F)(F)F)c3)o2)C(=O)NC1=S | 103*
CN=C1CC=CC=C(C(=O)/C=C/c2cc(C)ccc2C)C1=O | 3
CCN1CCN(C2(C(=O)N3CCCC(OC)C3)Cc3ccccc3C2)CC1 (stereo not given) | 6
COc1cccc(C(NC(=O)c2ccc(Cl)cc2)NC(=O)c2ccc(Cl)cc2)c1 | 0
COc1cc(NS(=O)(=O)c2ccc(NC(=O)c3ccc(COc4ccc5c(c4)CCC5)o3)cc2)ncn1 | -1
COc1cccc(C=C2C(=O)N(C)C(=O)N(C)C2=O)c1 | -4
COc1ccc([N+](=O)[O-])c2c(=O)cc(C(=O)O)oc12 | -4
O=C1c2ccccc2CSc2c(O)cccc21 | -2
O=C1CCCN1c1ccc(S(=O)(=O)NC2CC2)cc1 | -9
O=c1/c(=C\c2cccs2)sc2n1C(c1cccc(F)c1)C1=C(N=2)c2ccccc2CC1 (stereo not given) | 2
CCOC(=O)c1c(C)sc(-c2c(-c3ccccc3)[nH]c3[nH]c(=O)[nH]c(=O)c23)c1O | -1
O=C(CN1c2ccc(Br)cc2-c2ccccc2S1(=O)=O)N1CCCCC1 | 7
Cc1ccc(S(=O)(=O)C2CC(C)C(=O)N(Cc3ccccc3)C2=O)cc1 (stereo not given) | 7
C=C(C)CNC(=O)C1CCCN(C2CCN(Cc3ccccc3)CC2)C1 (stereo not given) | 4
Cn1c2cccc3cccc(c32)[n+]2nc3c(cc12)c1cccc2cccc3c21 | 95*
CCOc1cc(C(c2c(C)[nH][nH]c2=O)c2c(C)[nH][nH]c2=O)cc(Br)c1OCc1cccc2ccccc12 | 26*
COc1cc(Br)cc(/C=N/NC(=O)CSc2nnc(-c3ccc(C)cc3)n2C)c1O | 17
COC(=O)c1c(C)sc(-c2c(-c3ccc4c(c3)OCCO4)[nH]c3c2c(=O)[nH]c(=O)n3C)c1O | 27*
COc1cc(Br)c(Br)c(C=Nc2ccc(NC(=O)c3ccccc3Br)cc2)c1O | 15
O=C1C(=O)N(c2nnc(SCc3ccccc3Cl)s2)C(c2ccc(Cl)cc2)C1C(=O)c1cc2ccccc2o1 (stereo not given) | 29*
O=[N+]([O-])c1ccc(S(=O)(=O)c2cccc(C(F)(F)F)c2)nc1 | 9
CCOC(=O)N1CCc2cc(OC)c(OC)cc2/C1=C/c1cc(OC)c(OC)cc1Br | -1
O=C1NN(c2ccccc2)C(=O)/C1=C/c1cc(Cl)cc(Cl)c1OCCCOc1ccc(Cl)cc1 | 11
SMILES | RBX1-CUL1 inh
CCCCC1C(=O)Oc2c(c(=O)n3c4c(cccc24)CCC3)C1=O (stereo not given) | -2
O=C1NC(=S)NC(=O)C1=Cc1c(OCc2ccc(Br)cc2)ccc2ccccc12 | 58*
CN1C(=O)c2ccccc2C(O)c2ccccc21 (stereo not given) | -2
Cn1c2c(c(=O)n(C)c1=O)C(c1ccc(O)c(O)c1)C1C(=O)c3ccccc3C1=N2 (stereo not given) | -5
CCCOC(=O)c1cccc(-c2ccc(/C=C3\C(=O)N(c4ccc(S(N)(=O)=O)cc4)N=C3C(F)(F)F)o2)c1 | 5
Cc1cc(C)n(CCN(C)C(=O)c2cc(COc3ccc4c(c3)OCO4)[nH]n2)n1 | -8
Cc1ccc(-c2nc3c(c(SCC(=O)Nc4cccc(C(=O)O)c4)n2)Cc2cccc(C)c2O3)cc1 | 31*
Cc1nc2c(I)cc(I)cc2c(=O)o1 | -1
Cc1ccc(N2C(=O)/C(=C/c3ccc(C(=O)O)cc3)SC2=S)cc1C | -3
Cc1ccc2c(Cl)c(C(=O)Nc3ccc(S(=O)(=O)N4CCCCC4C)cc3)sc2c1 (stereo not given) | 1
Cn1nc(C(=O)N2CCN(c3ccc(Cl)cc3)CC2)c2c1-c1ccccc1SC2 | 1
NC(=O)c1ccc(C2CCCN2C(=O)C#Cc2cccc3ccccc23)s1 (stereo not given) | 3
C/C(=N\NC(=O)CC#N)c1ccc([N+](=O)[O-])cc1 | 2
CN(C)CC1=Nc2ccccc2C1=O | 3
Cc1cc(C)c(S(=O)(=O)N=C2SCCN2S(=O)(=O)c2c(C)cc(C)cc2C)c(C)c1 | 1
COc1cc(N2CCCC2)c(OC)cc1C=C1C(=O)c2ccccc2C1=O | 48*
N/C(=N\OC(=O)c1ccc([N+](=O)[O-])cc1Cl)c1ccccc1 | -1
CC(=O)N=C1CC(=NS(=O)(=O)c2ccc(C)cc2)CC(=NC(C)=O)C1=O | -1
CCC1CCc2c(sc(NC(=O)c3cc(-c4ccco4)nc4ccccc34)c2C(N)=O)C1 (stereo not given) | 43*
CCCCOc1ccc(C(=O)C2C(=O)C(=O)N(Cc3cccnc3)C2c2ccc(OCC)c(OC)c2)cc1C (stereo not given) | 2
CC(C)(C)c1ccc(S(=O)(=O)Nc2cc(SCC(=O)O)c(O)c3ccccc23)cc1 | 92*
COC(=O)c1ccc(/C=C2\SC(=S)N(CCCCCC(=O)O)C2=O)cc1 | 81*
COC(=O)c1ccc(/C=c2\sc3n(c2=O)C(c2ccc(Cl)cc2Cl)C2=C(N=3)c3ccccc3CC2)cc1 (stereo not given) | -6
O=C(O)CSc1cc(NS(=O)(=O)c2ccccc2)c2ccccc2c1O | 37*
CCCOc1cccc(C2C(C(=O)c3ccc(F)cc3)C(=O)C(=O)N2CCCN(CC)CC)c1 (stereo not given) | 11
SMILES | RBX1-CUL1 inh
CC(=O)c1cc(C(=O)NCc2cccnc2N2CCOCC2)[nH]n1 | 0
CN1C(=O)NC(NC(=O)c2ccc(C(C)(C)C)cc2)(C(F)(F)F)C1=O (stereo not given) | 10
O=C(Nc1ccc(C2(c3ccc(NC(=O)c4ccc(F)cc4)cc3)c3ccccc3C(=O)c3ccccc32)cc1)c1ccc(F)cc1 | -5
NNS(=O)(=O)c1ccc2ccccc2c1 | -1
C=CCOc1ccc(/C=C2\SC(=S)N(c3ccc(OC)cc3)C2=O)cc1OCC | 23
COC(=O)c1cccc2c1N[C@@H](c1ccncc1)[C@H]1CC=C[C@@H]21 | 0
Fc1ccc(-n2nnnc2-c2c[nH]c3c(Cl)cc(Cl)cc23)cc1 | -7
O=C(O)c1nn(-c2ccccc2)c(-c2ccccc2)c1C(=O)c1ccccc1 | -5
O=C(COc1ccc(C2CCCCC2)cc1)Nc1ccccc1F | 9
CC(C)C(=O)Nc1nc2ccccc2s1 | 1
O=C(O)c1cccc(-c2ccc(/C=C3\SC(=S)N(c4cccc(F)c4)C3=O)o2)c1 | 94*
CCCN1CN(Cc2ccccc2)CSC1=S | -5
Cc1ccc(/C=C/C(=O)C2C=CC=CC(=O)C2=O)c(C)c1 (stereo not given) | 0
O=C1NC(=Nc2cccc(C(F)(F)F)c2)S/C1=C\c1cc(O)c(O)c(Br)c1 | 30*
Cc1ccc(N2NC(=O)/C(=C/c3ccc(-c4ccccc4F)o3)C2=O)cc1C | -2
N/C(CSc1ccc(Cl)cc1)=N/O | 6
O=C(/C=C/c1ccc(Cl)c(Cl)c1)NCCC1=CCCCC1 | 7
O=C(COc1ccccc1-c1ccnn1-c1ccccc1)N/N=C/c1coc2ccc(Cl)cc2c1=O | 60*
CC(=O)c1coc2ccc3ccccc3c2c1=O | 6
N=C1/C(=C/c2cccc(Br)c2)C(=O)N=C2SC(C(F)(F)F)=NN12 | -2
O=[N+]([O-])c1cccnc1N/N=C\c1ccccc1F | -4
COc1ccccc1OC(C)(C)c1nc(-c2c(C)ncc3c2CCNC3)no1 | -12
O=C(O)CN1C(=O)/C(=C\c2ccccc2Sc2ccc(Cl)cc2)SC1=S | 103*
Cc1ccc(NC(=O)Cn2c(=O)n(Cc3ccco3)c(=O)c3ccccc32)cc1 | 4
Cc1c(Br)c([N+](=O)[O-])nn1Cc1cccc(C(=O)O)c1 | 1
SMILES | RBX1-CUL1 inh
CCCN1CCC(NC(=O)c2cc(Cl)cc(Cl)c2)CC1 | 5
CCOC(=O)COc1ccc(Cl)cc1-c1ccnn1-c1ccccc1 | -4
Nc1cccc(C(=O)OCC(=O)c2ccccc2)c1 | -6
COc1ccc2ccc3c4ccccc4c(OC)cc3c2c1 | 1
C1=C(c2c[nH]c3ccccc23)CC(c2ccccc2)=NN=C1c1ccccc1 | -13
CCOc1cc(CNc2ccc(C)c(Cl)c2)cc(Cl)c1OCc1ccc(Cl)cc1Cl | -5
